Hit rate of the full screen: of about 310,000 compounds, about 3,900 (1.3%) were called active.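 The calls were made as follows: active = compounds whose thallium flux B-score, printed positive for inhibition, exceeds three library SD while starting fluorescence stays within three; inactive = the rest.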 For the sample, actives were picked, then their nearest neighbours and some compounds at random.

The target in this test is Potassium voltage-gated channel subfamily KQT member 1 (Homo sapiens) (UniProt P51787). Briefly: KCNQ1 potassium current blockers – cell-based, thallium flux, high-throughput, primary screen (AID 2642).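 Also: channel opened by potassium depolarization with thallium stimulus after 20 min compound exposure.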 Particulars: CHO-K1 KCNQ1, FluxOR thallium flux fluorescence, at 10 µM; stronger effect = higher value.
Chain of Potassium voltage-gated channel subfamily KQT member 1 (Homo sapiens) (P51787 whole entry, looked up): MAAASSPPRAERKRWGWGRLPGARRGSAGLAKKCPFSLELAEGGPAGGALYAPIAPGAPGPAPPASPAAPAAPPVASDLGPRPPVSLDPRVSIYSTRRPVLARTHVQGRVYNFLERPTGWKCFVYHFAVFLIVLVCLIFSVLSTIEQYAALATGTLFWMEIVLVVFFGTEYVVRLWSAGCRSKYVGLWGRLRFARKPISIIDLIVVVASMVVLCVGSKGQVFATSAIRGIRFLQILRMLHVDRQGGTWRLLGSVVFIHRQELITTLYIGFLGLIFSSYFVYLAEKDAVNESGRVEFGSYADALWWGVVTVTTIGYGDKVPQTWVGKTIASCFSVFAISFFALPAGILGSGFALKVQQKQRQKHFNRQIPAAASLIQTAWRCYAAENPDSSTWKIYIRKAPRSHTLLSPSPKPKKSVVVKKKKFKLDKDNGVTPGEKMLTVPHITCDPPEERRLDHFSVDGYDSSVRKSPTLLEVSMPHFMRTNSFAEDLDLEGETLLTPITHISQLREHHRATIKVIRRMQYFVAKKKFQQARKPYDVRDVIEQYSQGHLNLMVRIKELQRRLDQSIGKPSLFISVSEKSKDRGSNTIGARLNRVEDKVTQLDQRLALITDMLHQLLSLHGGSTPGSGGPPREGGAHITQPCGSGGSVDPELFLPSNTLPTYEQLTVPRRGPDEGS
For the compound `CCOC(=O)C1CCN(c2ncnc3c2oc2ccc(Br)cc23)CC1`, the B-score was 9 (active).
As for `CC1CC(=S)Nc2ccccc2N1Cc1ccccc1` (stereo not drawn), the entry is “inactive”; as for `O=C1c2ccccc2C(=O)c2c1cccc2N1CCN(C/C=C/c2ccccc2)CC1`, “inactive”.
As for `Cc1ccc(CNC(=O)CSc2nnc3c(n2)[nH]c2ccc(F)cc23)cc1`, the entry is “inactive”; as for `CCOCc1nnc(NC(=O)CCC2CCCCC2)s1`, “inactive”; as for `Cc1ccccc1NC(=O)c1cc(S(=O)(=O)Nc2cccc(C(=O)O)c2)ccc1Cl`, “inactive”.
As for `CC1(C(=O)O)CCC(C(=O)Nc2ccc(Cl)c(Cl)c2)C1(C)C` (stereo not drawn), the entry is “inactive”.
With `C=CCOC(=O)C1=C(C)OC(N)=C(C#N)C1c1ccc(F)cc1` (stereo not drawn), the B-score entry was “inactive”.
For `Cn1nc(-c2ccccc2)c(CSc2cccc(Cl)c2)c1Cl` the value was 6 (active); for `COc1ccc(OC)c(S(=O)(=O)NCCC(C)C)c1`, “inactive”; for `COc1ccc(-c2oc3ncnc(NCCCO)c3c2-c2ccc(OC)cc2)cc1`, “inactive”.
As for `O=C(NCC1CCCO1)c1cc(-c2ccccc2)nc2ccccc12` (stereo not drawn), the entry is “inactive”.
Consider `Cc1nc(C(=O)NCc2ccccc2)sc1C1(C)CC(c2cccnc2)=NO1` (stereo not drawn), for which the B-score entry was “inactive”.
As for `COc1ccccc1CC(=O)NCCc1c[nH]c2ccccc12`, the entry is “inactive”.
As for `O=C(Nc1ccc(F)cc1)c1cccnc1N1CCOCC1`, the figure is 10 (active); as for `Cc1nc(N2CCC(C)CC2)c2c(C)c(C(=O)Nc3cc(F)ccc3C)sc2n1`, “inactive”; as for `COc1ccc(C(=O)OCC(=O)Nc2cccc(C(C)=O)c2)cc1OC`, “inactive”.
As for `CCCNC(=O)c1ccc(N2CCC3(CC2)CC(c2cccc(Br)c2)=NO3)c(NC(=O)c2ccco2)c1`, the B-score is 6 (active).
For `COc1ccc(-c2c(C#Cc3ccccc3)c3ccccc3n2C)cc1` the value was “inactive”; for `COc1ccc(S(=O)(=O)NCCCc2ccccc2)cc1`, “inactive”; for `COc1ccc(S(=O)(=O)NCCCCOc2ccc(Cl)cc2)cc1`, 9 (active).
For `Cc1cc(=O)oc2c3c(cc(OCC(=O)NCCC(=O)N[C@@H](C)C(=O)O)c12)OC(C)(C)CC3` the value was “inactive”; for `CCOC(=O)C1CCN(Cc2coc3ccc(Cl)cc3c2=O)CC1`, “inactive”; for `O=C(CN1C(=O)c2ccccc2C1=O)NCc1ccc(C(=O)O)cc1`, “inactive”.
As for `Cc1cccc(NC(=S)Nc2ccc3cn[nH]c3c2)c1`, the entry is “inactive”; as for `Fc1ccc(/C=N/n2c(COc3ccccc3)n[nH]c2=S)cc1`, “inactive”; as for `CC1CCCN(C(C(=O)Nc2ccc(C(C)C)cc2)c2ccc3c(c2)OCO3)C1` (stereo not drawn), 7 (active).
As to `COC(=O)c1ccc(COC(=O)C2CCN(S(=O)(=O)c3c(Cl)cccc3Cl)CC2)o1`, the B-score entry is “inactive”.
Consider `O=C(NC(=S)Nc1ccccc1C(=O)O)c1ccc(-c2ccc(Br)cc2)o1`, for which the B-score was 7 (active).
`O=C(Nc1nc2ccc([N+](=O)[O-])cc2s1)c1ccc(S(=O)(=O)N2CCCc3ccccc32)cc1`: the B-score was 9 (active).
As for `CCN(c1ccc(NC(=O)COC(=O)CCc2nc3ccccc3n2-c2ccccc2)cc1)C(C)C`, the entry is “inactive”.
Take `COc1ccc(S(=O)(=O)NCC(=O)NCc2cc(=O)n(C)c(=O)n2C)cc1F`: the B-score result was “inactive”.
For `COc1ccc(C(=O)N2CCc3cc(OC)c(OC)cc3C2c2cccc([N+](=O)[O-])c2)cc1` (stereo not drawn) the value was 7 (active).
For `O=C(c1cc(-c2ccco2)nc2ccccc12)N(Cc1nnc(-c2ccc(Cl)cc2)o1)C1CC1` the value was “inactive”.
As for `COC(=O)c1ccc(CN2CCCC(C(=O)Nc3cccc(-n4cnnn4)c3)C2)cc1` (stereo not drawn), the entry is “inactive”.
Regarding `CN(C)CCCN1C(=O)CSC1c1ccc([N+](=O)[O-])cc1` (stereo not drawn), the B-score entry is “inactive”.
For `COc1ccc(-c2nc(N)ncc2-c2ccc(Cl)cc2)c(O)c1` the value was “inactive”.
As for `CC(C)(C)NS(=O)(=O)CC12CCC(CC1=O)C2(C)C` (stereo not drawn), the entry is “inactive”; as for `Cc1ccc(-c2nc(-c3cccnc3)sc2CC(=O)Nc2ccc(C)c(Cl)c2)cc1`, 11 (active); as for `CCCc1nn2c(=O)cc(CSCC(=O)Nc3cccc(C)c3)nc2s1`, “inactive”.
As for `CC(C)CCN(C(=O)c1csnn1)C(C(=O)NC1CCCC1)c1ccccc1` (stereo not drawn), the entry is “inactive”.
Consider `Cc1cc(C)n(-c2nnc(C)n2NC(=O)c2cccc(Cl)c2)n1`, for which the B-score entry is “inactive”.
As for `Cc1ccc(C)c(-n2cc(CN3CCN(C(=O)c4ncn[nH]4)CC3)c(-c3ccccc3)n2)c1`, the entry is “inactive”.
For the compound `COc1cc(/C=C(\C#N)c2nc3c(s2)CC(C)CC3)ccc1O` (stereo not drawn), the B-score entry is “inactive”.
On to `CCOc1ccc(-c2cc(C(=O)N/N=C/c3ccc(O)cc3)c3ccccc3n2)cc1`, for which the B-score entry is “inactive”.
As for `COc1ccc(Cl)cc1NC(=O)NC(C)C(C)(C)C` (stereo not drawn), the entry is “inactive”.
For `CCC(C)C(NC(=O)C1CCC(=O)N1C(=O)OCc1ccccc1)C(=O)NC(C(=O)N1CCCC1C(N)=O)C(C)CC` (stereo not drawn) the value was “inactive”.
In the case of `O=C1/C(=C/c2ccc(F)cc2)SC(=S)N1CCCC(=O)N1CCCCC1CCO` (stereo not drawn), the B-score result is “inactive”.
Take `OCCN1CCN(c2nnc(-c3ccccc3)c3ccccc23)CC1`: the B-score result was “inactive”.
As for `CC1Cc2ccccc2N1S(=O)(=O)c1c(N)n(C)c(=O)n(C)c1=O` (stereo not drawn), the entry is “inactive”; as for `Cn1nccc1CNC(=O)c1ccnn1C`, “inactive”.
For `O=c1onc(-c2c(F)cccc2F)n1-c1ccccc1Cl` the value was “inactive”; for `O=C(c1ccncc1)N1CCN(S(=O)(=O)c2cc(C(F)(F)F)cc(C(F)(F)F)c2)CC1`, 6 (active); for `COc1ccc(NC(=O)C2=CC(c3ccc(OC)c(OC)c3)=NS(=O)(=O)N2C)cc1`, “inactive”.
As for `CCCC(NS(=O)(=O)c1ccc(OC)cc1)C(=O)O` (stereo not drawn), the entry is “inactive”.
`COc1ccc(OC)c2[nH]c(=O)c(CCNC(=O)C(=O)c3c[nH]c4ccccc34)cc12`: the B-score result was “inactive”.
For `Cc1ccccc1-n1cc(CNC(=O)C2CCC(=O)N(C3CC3)C2)cn1` (stereo not drawn) the value was “inactive”; for `O=C1c2ccccc2C(=O)c2c1cccc2N1CCN(CCO)CC1`, “inactive”.
For `Cc1c(NS(=O)(=O)c2ccc(NC3CCCC3)c([N+](=O)[O-])c2)c(=O)n(-c2ccccc2)n1C` the value was “inactive”.
As for `COc1cccc2c(C)c(C(=O)O)[nH]c12`, the entry is “inactive”.
In the case of `CCCn1c(C)cc(/C=C(\C#N)C(=O)OCC(=O)N(C)c2c(N)n(Cc3ccccc3)c(=O)[nH]c2=O)c1C`, the B-score entry is “inactive”.
For `S=C(NCC1CCCO1)N1CCN(c2ccc(Cl)c(Cl)c2)CC1` (stereo not drawn) the value was 7 (active); for `COc1ccc(NC(=O)CSc2nncc(=O)n2N)cc1OC`, “inactive”; for `CC(C)OCCCNC(=O)c1cc(Sc2ccc(F)cc2)nc2ccccc12`, “inactive”.
Regarding `Cc1ccc(NC(=S)Nc2ccc(F)cc2)cc1`, the B-score entry was “inactive”.
As for `NS(=O)(=O)c1cc2c(cc1Cl)NC(C(Cl)Cl)NS2(=O)=O` (stereo not drawn), the entry is “inactive”; as for `Cn1nccc1C(=O)NC1CCCc2c1cnn2-c1ccccc1F` (stereo not drawn), 6 (active); as for `Cc1cc(Br)ccc1NC(=O)c1sc2ncn(CC(=O)N3CCN(c4ccccn4)CC3)c(=O)c2c1C`, “inactive”.
In the case of `CC(=O)Oc1ccccc1C(=O)Nc1ncc([N+](=O)[O-])s1`, the B-score was 7 (active).
As for `COC(=O)c1ccc(NC(=O)c2ccccc2NS(=O)(=O)c2ccccc2)cc1`, the entry is “inactive”; as for `CC1CN(C(=S)Nc2ccc(Br)cc2Cl)CC(C)O1` (stereo not drawn), “inactive”.
As for `COCn1c(C(O)c2ccccc2)cc2ccccc21` (stereo not drawn), the entry is “inactive”.
As for `COc1ccc(S(=O)(=O)N(CC(=O)N/N=C/c2ccc(C(=O)O)cc2)Cc2ccccc2)cc1OC`, the entry is “inactive”; as for `CCOC(=O)C1CCN(C(=O)C2CCN(S(=O)(=O)CC)CC2)CC1`, “inactive”; as for `O=C(CCl)Nc1ccc(Sc2ccc(NC(=O)CCl)cc2)cc1`, “inactive”.
For the compound `CC(C)[C@H](NC(=O)N1CCn2c1nc1ccccc12)C(=O)NCc1ccc2c(c1)OCO2`, the B-score result is “inactive”.
For `COc1ccc(CNc2ccc3c(c2)CCC3)cc1OC` the value was “inactive”.
For `CC[n+]1cc(C)ccc1/C=C/c1ccc(N(C)C)cc1` the value was 14 (active); for `CCN1CC=C2C(C#N)=C(N)C(C#N)(C#N)[C@H](c3ccoc3)[C@H]2C1`, “inactive”; for `COc1ccc(CC(=O)N/N=C/c2cc([N+](=O)[O-])cc(Br)c2O)cc1`, “inactive”.
As for `Cc1cccc(NC(=O)c2sc(-c3ccccc3)nc2-c2ccc([N+](=O)[O-])cc2)c1`, the figure is 6 (active).
Consider `CCCCCCCCCCOC(=O)Cn1c(COc2ccc(C)cc2)[n+](C)c2ccccc21`, for which the B-score result was “inactive”.
As for `CC(C)C(=O)Nc1ccc2c(c1)oc1ccccc12`, the entry is “inactive”; as for `CC(C)=CCc1c(O)c(CC=C(C)C)c2occ(-c3ccc(O)cc3)c(=O)c2c1O`, 11 (active); as for `CN(C)/C=C(/C(=O)c1ccc(F)cc1)S(=O)(=O)c1ccc(F)cc1`, “inactive”.
For `COc1ccccc1Cn1c(C)nnc1-c1cnn(C)c1N` the value was “inactive”; for `C#CCCOC(=O)N1C2=NC(C(=O)OC)=C(C(=O)OC)[C@@H]3N(C)c4ccc(OC)cc4[C@]23C[C@H]1C(=O)OC`, “inactive”; for `Cc1ccc(S(=O)(=O)N2CCN(C)CC2)cc1`, “inactive”.
For `CC(=O)c1ccccc1OCc1ccc(C(=O)c2ccccc2)cc1` the value was 9 (active); for `CC(=O)Nc1ccc(NC(=O)c2ccc3c(c2)C(=O)N(c2ccccc2C)C3=O)cc1`, “inactive”; for `O=C(Nc1ccc(N2CCOCC2)nc1)c1c(F)cccc1F`, “inactive”.
With `CCCC1CCC(=NNC(=S)NCCc2ccccc2)CC1` (stereo not drawn), the B-score was 7 (active).
`CN(c1ccc(OCC(=O)O)cc1)S(=O)(=O)c1ccc2ccccc2c1`: the B-score entry was “inactive”.
For `COc1ccc(OC)c(Nc2nc3ccccc3n3cnnc23)c1` the value was “inactive”; for `Cc1cccc(N2CCN(C(=O)c3cccc(N4C(=O)C5C6C=CC(C6)C5C4=O)c3)CC2)c1C` (stereo not drawn), “inactive”; for `COc1ccc(NC(=O)COc2ccc(C(=O)c3ccc(F)cc3)cc2)cc1S(N)(=O)=O`, “inactive”.
As for `Cc1nc(Nc2ccccc2F)c2nnn(Cc3ccccc3Cl)c2n1`, the entry is “inactive”; as for `C=CCn1c(-c2ccc3[nH]c(C)c(C)c3c2)n[nH]c1=S`, “inactive”.
For `COc1ccc(CCNC(=O)CCNS(=O)(=O)c2cc(Br)cnc2N)cc1OC` the value was “inactive”.
Consider `CCOc1ccc(C(CCc2ccccc2)NC(=O)c2ccc(OC)c(OC)c2)cc1OCC` (stereo not drawn), for which the B-score result is “inactive”.
As for `COc1cccc(CNCCc2c[nH]c3ccccc23)c1OCc1ccccc1F`, the figure is 8 (active); as for `COc1ccc(N(C)S(=O)(=O)c2ccc3c(c2)CC(C)N3C(=O)C2CC2)c(OC)c1` (stereo not drawn), “inactive”.
`O=C(COC(=O)/C=C/c1cccs1)NC1CCCCC1`: the B-score entry was “inactive”.

The record behind these values is PubChem BioAssay AID2642 (Johns Hopkins Ion Channel Center, 2010).
